PubChem BioAssay AID1508621 (National Center for Advancing Translational Sciences (NCATS), 2021)
Records with an inconclusive call do not appear. A call without a number means that no potency is given here. Active and inactive are the calls of the source. Calls come from the whole dose curve; as a rule, active = well fitted inhibition curve with a large enough effect; inconclusive = small, poorly fitted or top-dose-only effect; inactive = no such curve, though single readings can be large or run the other way.
Potency is the fitted concentration of half-maximal effect.

Assay: Confirmatory qHTS for Identification of Small Molecule Inhibitors of Huntingtin Promoter Activity; note: nearly all actives have a fitted effect of over 65% in size
Details: HEK293 HTT promoter firefly luciferase reporter, 24 h; series mostly up to 57.5 µM
Description: Assay Provider: Russell L. Margolis M.D.
Department Neurology, Johns Hopkins University School of Medicine, Baltimore, MD
Huntington's Disease (HD) is a neurodegenerative disorder caused by a CAG repeat expansion in exon 1 of huntingtin (HTT). While there are currently no disease-modifying treatments for HD, recent efforts have focused on development of nucleotide-based therapeutics to lower HTT expression. As an alternative to siRNA or oligonucleotide methods, we hypothesized that suppression of HTT expression might be accomplished by small molecules that either (1) directly decrease HTT expression by suppressing HTT promoter activity or (2) indirectly decrease HTT expression by increasing the promoter activity of HTT-AS, the gene antisense to HTT that appears to inhibit expression of HTT.
We developed and employed a high throughput screen for modifiers of HTT and HTT-AS promoter activity using luminescent reporter HEK293 cells; of the 52,041 compounds tested, we identified 898 replicable hits. We used a rigorous stepwise approach to assess compound toxicity and the capacity of the compounds to specifically lower huntingtin protein in 5 different cell lines, including HEK293 cells, HD lymphoblastoid cells, mouse primary neurons, HD iPSCs differentiated into cortical-like neurons, and HD hESCs. We found no compounds which were able to lower huntingtin without lowering cell viability in all assays, though the potential efficacy of a few compounds at non-toxic doses could not be excluded.
SEQUENCE No. (1, 2, 3, etc.); […] (e.g., Cells, Incubation, Reagent, etc.); VALUE and DESCRIPTION.
1; Reagent; 4 uL; 2,500 Hek293 luciferase reporter cells per wells
3; Compound; 23 nL; Control inhibitor / compound library
5; Reagent; 2.5 uL; Firefly Luc reagent; Dual-Glo Luciferase Reporter Assay System (Promega)
6; Time; 10 min; room temperature incubation
7; Detection; Luminescence; FLuc
NOTES (numbers refer to sequence above)
1; High-throughput screening, measuring luminescence from a Hek293 luciferase reporter, was performed in 1,536 well white-walled tissue-culture treated plates. 2,500 cells were plated in 4 uL of Opti-MEM per well using a Multidrop Combi Reagent Dispenser (ThermoFisher).
2; Assay plates were cultured for 24 hours.
3; Control inhibitor (PTC124; final concentration of 50 uM) and compound library (at final concentrations of 460 nM - 57.5 uM) were added to the assay plate using the Kalypsis Pintool Robotic System equipped with 1536 pinheads.
4; Cells were then incubated for 24 hours at 37C prior to luminescence measurements.
5; In all cases, luminescence was measured using the Dual-Glo Luciferase Reporter Assay System (Promega) following the manufacturer's instructions.
6; Room temperature incubation.
7; Luminescence signal was obtained using the PerkinElmer ViewLux plate reader. Results were normalized to vehicle control (0% activity) and zero RLU (-100% activity).
With `Cc1ccc(-n2c(/C=C/c3ccc(Br)s3)nc3ccccc3c2=O)cc1` the Potency was “inactive”. With `O=C(N[C@H]1CN2CCC1CC2)c1ccc(Cl)cc1` the Potency was “inactive”. For `CC(C)N[C@@H]1CCn2c(=O)[nH]c3cccc(c32)[C@@H]1O`, the Potency was “inactive”. In the case of `COc1ccc(-n2c(/C=C\c3ccccc3F)nc3ccccc3c2=O)cc1OC`, the Potency was “inactive”. In the case of `Nc1c(C(=O)Nc2ccc(Cl)c(C(F)(F)F)c2)sc2nc3c(cc12)N1CCC3CC1`, the Potency was 12 µM (active). For `CCCCc1ccc(NC(=O)c2cccn(Cc3ccc(Cl)cc3)c2=O)cc1`, the Potency was “inactive”. With `CCN(CC)C(=O)N[C@@H]1C=C2c3cccc4[nH]cc(c34)C[C@@H]2N(C)C1` the Potency was “inactive”. With `Cc1ccccc1Cn1cccc(C(=O)Nc2nc3ccccc3s2)c1=O` the Potency was 12 µM (active). In the case of `O=c1c2ccccc2nc(/C=C/c2cccc3ccccc23)n1-c1ccccc1Cl`, the Potency was “inactive”. With `CC(C)(O)C=CC(=O)[C@](C)(O)[C@H]1[C@H](O)C[C@]2(C)[C@@H]3CC=C4[C@@H](C=C(O)C(=O)C4(C)C)[C@]3(C)C(=O)C[C@@]12C` the Potency was 0.757 µM (active). For `CNC(=O)N1N=C(c2ccc(N)cc2)c2cc3c(cc2CC1C)OCO3` (stereo not drawn), the Potency was “inactive”. In the case of `CCOc1ccc(NC(=O)c2cccn(Cc3cccc(Cl)c3)c2=O)cc1`, the Potency was “inactive”. For `Cc1cccc(-n2c(/C=C\c3cccc(Br)c3)nc3ccccc3c2=O)c1`, the Potency was “inactive”.
